In ChEMBL document CHEMBL1201862, “PubChem BioAssay data set” (2004):
In all, about 57,000 […] went through this assay and about 3,400 (6%) were called active. Cut-off read from the data, not from the text of the source: active = GI50 up to about 1.1 µM and inactive = higher. The list is a sample of the results. Potency and affinity values are given separately.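 How tested: cells in 96-well plates exposed to compound for 48 hours at five concentrations. Abbreviation: GI50, concentration required for 50% inhibition of growth.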

system: UO-31; assay: NCI tumour cell line growth inhibition, 48 h

In order of rising GI50:
1. [Bis(aminomethyl)pentamethylenesilane]tetrachloropaltinum(IV), CHEMBL2146204  0.731 µM
2. [Bis(aminomethyl)pentamethylenesilane]dichloropaltinum(II), CHEMBL2146202  3.21 µM
3. CISPLATIN, CHEMBL11359  3.36 µM
4. [Bis(aminomethyl)tetramethylenesilane]tetrachloropaltinum(IV), CHEMBL2146189  3.73 µM
5. [Bis(aminomethyl)diethylsilane]tetrachloroplatinum(IV), CHEMBL2146203  4.43 µM
6. [Bis(aminomethyl)ethylmethylsilane]tetrachloroplatinum(IV), CHEMBL2146192  7.48 µM
7. [Bis(aminomethyl)dimethylsilane]tetrachloroplatinum(IV), CHEMBL2146190  9.93 µM
8. cis-Bis[[(trimethylsilyl)methyl]amino]tetrachloroplatinum(IV), CHEMBL2146191  16.2 µM
9. [Bis(aminomethyl)tetramethylenesilane]dichloropaltinum(II), CHEMBL2146205  22.3 µM
10. mu-(1,7-nanodiamine-N,N')bis-(cis-aminedichloroplatimum (II)), CHEMBL2146215  44.8 µM
11. [Bis(aminomethyl)dimethylsilane]dichloroplatinum (II), CHEMBL2146201  55.2 µM
